Among the data in PubChem BioAssay AID1224853 (National Center for Advancing Translational Sciences (NCATS), 2016) are Potency values, retold here.

Results filed as inconclusive are left out. Entries that show only a call come without a potency. Activity calls are given as the source filed them. Calls follow the shape of the dose curve; as a rule, active = well fitted inhibition curve with a large enough effect; inconclusive = small, poorly fitted or top-dose-only effect; inactive = no such curve, though single readings can be large or run the other way.

The nature of this assay: Confirmation assay for measurement of the activity of small molecule inhibitors on Zika virus induced Caspase-3 activity in human astrocytoma cells. The conditions noted are these: SNB-19 ZIKV-induced caspase-3/7, luminescence, 6 h; series mostly up to 46.1 µM. The essentials: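 SNB-19 astrocytoma cells pretreated with compound 1 h, then infected with ZIKV (2 FFU/cell) for 6 h at 37 C. Caspase-3/7 luminescence read; percent inhibition normalized to uninfected and infected wells.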
Consider `O=C(C=CC=Cc1ccc2c(c1)OCO2)N1CCCCC1`, for which the Potency is 19.5 µM (active).

Take `Cc1ccc2c(n1)Oc1ccc(C(C)C(=O)OCC(=O)N(C)C)cc1C2` (stereo unspecified): the Potency is 10.9 µM (active).

In the case of `O=c1c2ccccc2nc2n1CCc1c-2[nH]c2ccccc12`, the Potency was 4.89 µM (active).

On to `CC=CC[C@@H](C)C(=O)[C@H]1C(=O)N[C@@H](C(C)C)C(=O)N(C)CC(=O)N(C)[C@@H](CC(C)C)C(=O)N[C@@H](C(C)C)C(=O)N(C)[C@@H](CC(C)C)C(=O)N[C@@H](C)C(=O)N[C@H](C)C(=O)N(C)[C@@H](CC(C)C)C(=O)N(C)[C@@H](CC(C)C)C(=O)N(C)[C@@H](C(C)C)C(=O)N1C`, for which the Potency entry was “inactive”.

As to `N[C@H](CSC(c1ccccc1)(c1ccccc1)c1ccccc1)C(=O)O`, the Potency result is “inactive”.

For `NC1CCC(Nc2nc(Nc3ccc(C(=O)N4CCCCC4)cc3)c3ncn(-c4cccc(F)c4)c3n2)CC1` (stereo unspecified), the Potency result is “inactive”.

As to `CC(=C(CCOC(=O)C(C)C)SSC(CCOC(=O)C(C)C)=C(C)N(C=O)Cc1cnc(C)nc1N)N(C=O)Cc1cnc(C)nc1N`, the Potency entry was “inactive”.

Take `O=C1C(Cl)=C(NCCN2CCOCC2)C(=O)c2ncccc21`: the Potency is 5.48 µM (active).

Consider `CC(=NNC(=S)N1CCC1)c1ccccn1`, for which the Potency entry was “inactive”.

With `Cc1ccc(C(=O)c2ccc(CC(=O)O)n2C)cc1`, the Potency result was “inactive”.

`O=C(O)c1ccccc1NCCc1ccccc1`: the Potency result was “inactive”.

As for `O[C@@H](COc1cccc2ncccc12)CN1CCN(C2c3ccccc3[C@@H]3[C@H](c4ccccc42)C3(F)F)CC1` (stereo partly specified), the Potency entry is “inactive”.

For `CCN1CCC(n2cc(CNc3cc(Cl)c4ncc(C#N)c(Nc5ccc(F)c(Cl)c5)c4c3)nn2)CC1`, the Potency result is “inactive”.

For `O=C(O)CCC(=O)c1ccc(-c2ccccc2)cc1`, the Potency was 24.5 µM (active).

Regarding `O=C(CS)Nc1ccccc1`, the Potency entry was “inactive”.

As to `O=C(Oc1ccccc1)c1cccc(C(=O)Oc2ccccc2)c1`, the Potency is 4.47 µM (active).

In the case of `CS(=O)(=O)c1ccc(-c2cn3ccccc3n2)cc1`, the Potency was 4.35 µM (active).

Turning to `O=C(Nc1ccc(OC(F)(F)F)cc1)c1sccc1NCc1ccnc2ccccc12`, the Potency was 6.9 µM (active).

In the case of `CN(C)c1ccc(C(=C2C=CC(=[N+](C)C)C=C2)c2ccccc2)cc1`, the Potency entry is “inactive”.

For the compound `CC[C@@]1(O)C[C@H](O[C@H]2C[C@H](N(C)C)[C@H](O[C@H]3C[C@H](O)[C@H](O[C@H]4CCC(=O)[C@H](C)O4)[C@H](C)O3)[C@H](C)O2)c2c(cc3c(c2O)C(=O)c2c(O)cccc2C3=O)[C@@H]1C(=O)OC`, the Potency result was “inactive”.

In the case of `O=C1c2ccccc2C(=O)c2c(NCCc3ccc(O)cc3)ccc(NCCc3ccc(O)cc3)c21`, the Potency entry was “inactive”.
